The results in this text go back to ChEMBL document CHEMBL4513216, “Probing the Open Global Health Chemical Diversity Library for Multistage-Active Starting Points for Next-Generation Antimalarials” (ACS Infect Dis, 2020).

About 8,600 (12%) of roughly 69,000 compounds showed an effect of 50% or more. The entries come from a sample that favours strong results as a whole.

The test system of the test is Plasmodium berghei. Put plainly: Screen against P. berghei liver stage (PbLuc), transformed with Luciferase, at 10uM. It is filed as functional, HepG2. Conditions: tested at 10 uM.
For `Cc1ccncc1NC(=O)C1CSc2ncc(C)c(=O)n2C1` (configuration not stated), the INHIBITION is recorded as 43.8%.

With `CCC1c2cccn2CCN1S(=O)(=O)N1CCOCC1` (configuration not stated), the INHIBITION is 31.2%.

With `CC(C)c1cc(C(=O)N2C[C@@H]3CC[C@H]2CN(Cc2ccccn2)C3)no1`, the INHIBITION is on record as 41.8%.

As to `CN(C)C(=O)CO[C@H]1CN(Cc2nccs2)[C@@H]2COC[C@H]12`, the INHIBITION stood at 0.71%.

`Cc1ccsc1CN(CCN(C)C)Cc1ccccn1`: the INHIBITION is listed as 35.1%.

Consider `COc1cccc2c3c(c(=O)n(C)c12)CCC(C)(C)O3`, for which the INHIBITION is given as 12.3%.

Regarding `Cc1[nH]nc(-c2ccc(F)cc2)c1CC(=O)NCC1CCOCC1`, the INHIBITION stood at 9.55%.

As to `O=C1CO[C@@H]2CN(C3CCOCC3)C[C@H]2N1Cc1cccc(F)c1`, the INHIBITION amounted to 25.2%.

Consider `CN1CCN(C2CCN(CC(O)c3ccccc3)CC2)C1=O` (configuration not stated), for which the INHIBITION is given as 16.715%.

For the compound `Cc1nn(C)c(C)c1OCC(=O)NCC(O)c1ccccc1F` (configuration not stated), the INHIBITION is 57.5%.

For `OCCOc1ccc(NCc2cccnc2)cn1`, the INHIBITION was 59.5%.

Turning to `Cc1ccc(S(=O)(=O)NCCCN2CCC(O)CC2)cc1Cl`, the INHIBITION is recorded as 51.4%.

In the case of `Cc1ccc(-c2cc(N)c(=O)n(C(C)C(N)=O)n2)o1` (configuration not stated), the INHIBITION is -6.88%.

Consider `CCn1nc2c(cc1=O)CN(Cc1nc(C)c3ccccc3n1)CC2`, for which the INHIBITION was -3.72%.

Turning to `CC(C)NC(=O)[C@@H]1CN(C)C[C@]12COc1ccc(F)cc1C2=O`, the INHIBITION is 12.515%.

Regarding `COC1CCN(C(=O)Nc2cc(C(F)(F)F)c[nH]c2=O)CC1`, the INHIBITION was found to be -111%.

For the compound `NC(=O)CSc1nccc(-c2ccc3c(c2)OCO3)n1`, the INHIBITION was -22.6%.

As for `Cn1cc(-c2cnc3n2CCC32CCN(S(C)(=O)=O)CC2)cn1`, the INHIBITION came out at -26.1%.

For `CNc1nccnc1C1CN(Cc2ccc3[nH]ccc3c2)CCO1` (configuration not stated), the INHIBITION worked out at 21.1%.

`OC(CN(Cc1ccccc1)Cc1ccncc1)c1cccs1` (configuration not stated): the INHIBITION is reported as 7.11%.

Turning to `O=C(Cc1ccccn1)N1CCCC(c2nccn2CC2CCC2)C1` (configuration not stated), the INHIBITION came to 10.7%.

Take `CC(C)C(NC(=O)Cn1ccc(=O)n(C)c1=O)c1ccc(F)cc1` (configuration not stated): the INHIBITION came out at 53.8%.

Turning to `CC(C)C(=O)NC1CCCN(C(=O)c2cc3ccccc3cc2O)C1` (configuration not stated), the INHIBITION came to -13.3%.

Take `COc1cccc(Cn2ncnc2CCSC)c1`: the INHIBITION is on record as -32.9%.

With `CC1=N[C@@]2(CC[C@@H]3CN(Cc4ccccc4F)C[C@@H]32)C(=O)N1C`, the INHIBITION is given as 19.8%.

On to `Cc1nc(C)n(CC2CN(Cc3nccs3)Cc3nccn3C2)n1` (configuration not stated), for which the INHIBITION amounted to 8.03%.

Turning to `OCCn1nccc1C1CCN(CCOc2ccccc2F)CC1`, the INHIBITION is reported as 27.8%.

As to `Cc1ccc(NC2CCN(C(=O)c3ccc(F)c(C)c3)CC2)nn1`, the INHIBITION is reported as 47.1%.

In the case of `N#Cc1cccc(N2CCCC3(C2)CN(c2ncc(F)cn2)CCO3)n1` (configuration not stated), the INHIBITION amounted to 8.31%.

On to `COC(=O)CN(C)Cc1cc(Br)cs1`, for which the INHIBITION came to 53.2%.

On to `Cc1cccc(-c2cccc(CC3(C(=O)O)CCOCC3)c2)c1`, for which the INHIBITION was found to be 13.5%.

Turning to `CCCS(=O)(=O)N1CCN(c2ccnc(N3CCCCC3)n2)CC1`, the INHIBITION is given as 59.8%.

Turning to `Cc1nnc(NC(=O)CN2CCOC(Cn3cccn3)C2)s1` (configuration not stated), the INHIBITION is listed as 17.4%.

Consider `Cc1cnn(CC2CN(C=C3NN=C(c4occc4C)O3)CCO2)c1` (configuration not stated), for which the INHIBITION is recorded as 13.3%.

Consider `CN1CCC/C1=N\S(=O)(=O)c1ccc(NC(=O)c2ccc(F)cc2)cc1`, for which the INHIBITION worked out at 41.4%.

With `Cc1cnc(NC2CCc3c(ccc(=O)n3CC3CC3)C2)nc1` (configuration not stated), the INHIBITION is given as 81.5%.

In the case of `Cc1nc(Nc2ccccn2)cc(N2CCN(S(C)(=O)=O)CC2)n1`, the INHIBITION came out at 53.2%.

With `Cc1nn(S(=O)(=O)c2ccc(Cl)cc2)c(C)c1C`, the INHIBITION is recorded as 9.52%.

Regarding `CC(=O)N1C[C@H](NC(=O)c2ccnc(N)c2)[C@@H](C(C)C)C1`, the INHIBITION was 19.1%.

`COC(=O)[C@H](C)NC(=O)COc1nn(C)c2nc(C)cc(C)c12`: the INHIBITION stood at -10.2%.

As for `NC(=O)COc1ccc(CN2CC[C@@]3(O)CCCC[C@H]3C2)cc1Cl`, the INHIBITION is listed as 16.8%.

In the case of `CC(C)NC(=O)N1CCC2(CC(=O)N(c3ccsc3)C2)C1` (configuration not stated), the INHIBITION was found to be 48.2%.

On to `CC(C)COCC1CN(Cc2cnn(C)c2)Cc2ncn(C)c21` (configuration not stated), for which the INHIBITION is on record as 28.3%.

Take `COCCCC(=O)N1CCC(Nc2cccnn2)CC1`: the INHIBITION is 31.9%.

With `CCC(CO)NC(=O)c1ccc2ccc(N(C)CC3CC3)n2c1` (configuration not stated), the INHIBITION was -24.3%.

In the case of `C=Cn1ncc(CN2C[C@@H]3CCCN3C[C@H]2Cc2ccccc2)c1C`, the INHIBITION was 51.5%.

As to `COc1ccc(CN(C)C(=O)CN2CC(n3cc(C)cn3)C2)cc1F`, the INHIBITION is 17.1%.

For the compound `NC(=O)CC1CCN(C(=O)NCc2cccc(-n3cccn3)c2)CC1`, the INHIBITION is -0.378%.

For `CCC1CN(CC(=O)Nc2sccc2C#N)CCO1` (configuration not stated), the INHIBITION is listed as 17%.

Turning to `CC(C)c1cc(N2CCC(NS(C)(=O)=O)CC2)n2nccc2n1`, the INHIBITION amounted to 61.2%.

Consider `O=S(=O)(CCN1CCc2c(ncn2C2CC2)C1)c1ccccc1`, for which the INHIBITION stood at -11.4%.

Consider `CCS(=O)(=O)N1CCC(NC(=O)c2cc(C(C)C)ccc2O)CC1`, for which the INHIBITION is -7.1%.
